The structures appear in SMILES notation. Results filed as inconclusive are left out. Entries that show only a call come without a potency. Calls of active or inactive are those of the source. Calls follow the shape of the dose curve; as a rule, active = well fitted cell-killing curve with a large enough effect in the repeat runs; inconclusive = weak or mixed curves, or effect the other way; inactive = no such curve, though single readings can be large or run the other way.

The assay is described as follows: qHTS assay to identify small molecule antagonists of the vitamin D receptor (VDR) signaling pathway - cell viability counter screen (AID 743225). Also: nearly all actives have a fitted effect of over 50% in size. To be noted: VDR-bla HEK293T viability, CellTiter-Glo luminescence, 16 h; series mostly up to 61 µM. From the text: U.S. Tox21 Program National Center for Advancing Translational Sciences [NCATS] NIH Chemical Genomics Center [NCGC] U.S. Environmental Protection Agency [EPA] National Institutes of Environmental Health Sciences [NIEHS] National Toxicology Program [NTP] U.S. Food and Drug Administration [FDA] Tox21 Assay Overview: The vitamin D receptor (VDR), a member of nuclear hormone receptor superfamily, plays a critical role in calcium homeostasis and bone metabolism. It is also involved in cell differentiation and growth, and thrombogenicity. To identify the compounds that inhibit VDR signaling, the VDR-UAS-bla HEK 293T cell line (Invitrogen, Carlsbad, CA, USA) containing a beta-lactamase reporter gene under the control of an upstream activator sequence (UAS) was used to screen the Tox21 10K compound library. The cytotoxicity of the Tox21 compound library against the VDR-bla cell line was tested in parallel by measuring the cell viability using CellTiter-Glo assay (Promega, Madison, WI) in the same wells.
Tox21 Assay Protocol Summary: VDR-bla cells were dispensed at 2,000 cells/5 uL of assay medium per well into black wall/clear-bottom 1536-well plates using a Multidrop Combi (Thermo Fisher Scientific, Waltham, MA) dispenser. After the assay plates were incubated at a 37C and 5% CO2 for 4 h, 23 nL of compounds dissolved in DMSO, positive controls or DMSO only was transferred to the assay plate by a Pintool station (Kalypsys, San Diego, CA), followed by addition of 1 uL of 1-alpha, 25-Dihydroxy Vitamin D3 (3 nM, final concentration in the wells) using a Bioraptr Flying Reagent Dispenser (FRD) workstation (Beckman Coulter, Indianapolis, IN). The plates were incubated at 37C and 5% CO2 for 16 h, and then 1 uL of LiveBLAzerTM B/G FRET substrate was added using a Bioraptr FRD. The plates were incubated at room temperature for 2 h and fluorescence intensity was measured by an Envision plate reader (PerkinElmer, Shelton, CT). For cell viability readout that measures cytotoxicity, 3 ul/well of CellTiter-Glo reagent was added into the assay plates using a Bioraptr FRD. After 30 min incubation at room temperature, the luminescence intensity in the plates was measured using a ViewLux plate reader (PerkinElmer).
(In general: qHTS replaces the single test concentration by a dilution series.)
As for `O=Cc1ccc(F)c(Br)c1`, the Potency entry was “inactive”.

For the compound `CNCCC(Oc1ccccc1OC)c1ccccc1` (stereo not given), the Potency result was “inactive”.

For `Cc1cc(S(=O)(=O)O)c(N)cc1Cl`, the Potency entry is “inactive”.

Regarding `O=C1N(c2ccccc2)c2ccccc2C1(Cc1ccncc1)Cc1ccncc1`, the Potency entry is “inactive”.

As to `CC(=O)Nc1ccc(C)c(Cl)c1`, the Potency entry was “inactive”.

As to `CCc1cc2cc(OC)c(OC)cc2c(Cc2ccccc2)n1`, the Potency result is “inactive”.

With `CCCCNCCCC`, the Potency entry was “inactive”.

Turning to `CCNCCO`, the Potency result is “inactive”.

With `COc1cc(Cl)ccc1Cl`, the Potency result is “inactive”.

Regarding `Cc1cc2c(s1)Nc1ccccc1N=C2N1CCN(C)CC1`, the Potency result is “inactive”.

With `O=S(=O)(O)C(F)(F)F`, the Potency result was “inactive”.

Turning to `CN1CCC[C@@H]1Cc1c[nH]c2ccc(CCS(=O)(=O)c3ccccc3)cc12`, the Potency result is “inactive”.

With `CO[C@@]1(NC(=O)CSCC#N)C(=O)N2C(C(=O)O)=C(CSc3nnnn3C)CS[C@@H]21`, the Potency entry was “inactive”.

Consider `CCOC(=O)C(Br)c1ccccc1` (stereo not given), for which the Potency result was “inactive”.

As to `CCCS(=O)c1ccc2nc(NC(=O)OC)[nH]c2c1` (stereo not given), the Potency result was “inactive”.

On to `C=CCCCCCCCCO`, for which the Potency result was “inactive”.

In the case of `O=C1CCC(C2CCCCC2)CC1`, the Potency entry was “inactive”.

Take `NS(=O)(=O)c1cc(-c2nn[nH]n2)c(NCc2cccs2)cc1Cl`: the Potency result was “inactive”.

Consider `CCCNC(C)C(=O)Nc1c(C)csc1C(=O)OC` (stereo not given), for which the Potency result was “inactive”.

As to `CCCCOc1cc(C(=O)NCCN(CC)CC)c2ccccc2n1`, the Potency result was “inactive”.

On to `CCOc1ccc(NS(=O)(=O)c2ccc(N)cc2)nn1`, for which the Potency entry is “inactive”.

Regarding `O=C(O[C@@H](C(=O)O)[C@@H](OC(=O)c1ccccc1)C(=O)O)c1ccccc1`, the Potency result is “inactive”.

With `CC(=O)Oc1cc(C(C)C)c(OCCN(C)C)cc1C`, the Potency result is “inactive”.

In the case of `O=C(CCCl)NCc1ccccc1`, the Potency result was “inactive”.

For `CC(=O)O[C@H]1CC[C@@]2(C)C(=CC[C@@H]3[C@@H]2CC[C@]2(C)C(C(C)=O)=CC[C@@H]32)C1`, the Potency result is “inactive”.

Regarding `CC(C)(C)C1CCCCC1=O` (stereo not given), the Potency result was “inactive”.

On to `Cc1ccc(C=O)s1`, for which the Potency entry is “inactive”.

As for `CCOC(=O)c1cc(=O)c2c(OCC(COc3cccc4oc(C(=O)OCC)cc(=O)c34)OC(=O)[C@@H](N)CCCCN)cccc2o1`, the Potency entry was “inactive”.

`CCCC(CCC)(C(=O)OCC)C(=O)OCC`: the Potency entry was “inactive”.

For `CCC(=O)Nc1ccc(O)cc1`, the Potency entry was “inactive”.

For `CC(C)S`, the Potency entry is “inactive”.

As to `O=C(C(Cl)Cl)N1CCOC12CCCCC2`, the Potency entry was “inactive”.

With `NNS(=O)(=O)c1ccc(Oc2ccc(S(=O)(=O)NN)cc2)cc1`, the Potency entry was “inactive”.

In the case of `CN(C)C(=O)NC1(c2ccccc2)CCN(CCC[C@]2(c3ccc(Cl)c(Cl)c3)CCCN(C(=O)c3ccccc3)C2)CC1`, the Potency result was “inactive”.

As to `Cc1ccc([N+](=O)[O-])cc1Cl`, the Potency entry is “inactive”.

For the compound `CCCC1CCC(=O)O1` (stereo not given), the Potency entry is “inactive”.

On to `CC(C)(CO)[C@@H](O)C(=O)NCCC(=O)O`, for which the Potency result is “inactive”.

For `CCN(CC)CC1CCCCN1CC(=O)N1c2ccccc2C(=O)Nc2cccnc21` (stereo not given), the Potency result was “inactive”.

As for `CC(C)Nc1nc(N)nc(Cl)n1`, the Potency entry is “inactive”.

For `O=CCCc1ccccc1`, the Potency entry was “inactive”.

These data come from PubChem BioAssay (Tox21).
